{"source": "PubChem BioAssay AID488922", "about": "(Johns Hopkins Ion Channel Center, 2010)", "note": "Out of some 310,000 compounds screened, about 3,800 (1.2%) were called active.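 Rule for the calls: active = ratio B-score over 3 SD below the library mean, with starting fluorescence within 5 SD of its mean; inactive = the rest, inconclusive results apart.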 The sample as a whole holds a higher share of actives than the screen did."}
{"molecular_target": "Potassium channel subfamily K member 9 (Homo sapiens) (UniProt Q9NPC2)", "sequence (Q9NPC2 whole entry, looked up)": "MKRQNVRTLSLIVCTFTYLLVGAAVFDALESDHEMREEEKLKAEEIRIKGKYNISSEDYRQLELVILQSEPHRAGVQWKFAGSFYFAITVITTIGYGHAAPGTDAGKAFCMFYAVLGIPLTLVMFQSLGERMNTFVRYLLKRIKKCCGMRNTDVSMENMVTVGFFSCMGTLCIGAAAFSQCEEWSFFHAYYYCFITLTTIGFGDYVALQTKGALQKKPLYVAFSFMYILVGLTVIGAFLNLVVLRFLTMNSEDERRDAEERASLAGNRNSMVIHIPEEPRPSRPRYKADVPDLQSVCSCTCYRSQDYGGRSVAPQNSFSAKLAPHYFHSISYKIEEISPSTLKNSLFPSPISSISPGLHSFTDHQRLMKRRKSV", "assay": "KCNK9 potassium channel inhibitors, primary screen, HEK293 cells, thallium flux (AID 488922);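 for B-score: negative B-score means less thallium flux so channel inhibition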", "conditions": "HEK293 KCNK9, FluxOR thallium flux fluorescence, at 10 µM; stronger effect = lower value"}
{"smiles": "Cc1cc(NC(=O)/C=C/C(=O)N(CC(=O)NC2CCCC2)c2ccc(F)cc2)no1", "B-score": "inactive"}
{"smiles": "Cc1ccc(S(=O)(=O)Cc2cc(-c3ccc(Cl)cc3)no2)cc1", "B-score": "inactive"}
{"smiles": "Cc1c(C(=O)NC2CCCCC2)oc2ccccc12", "B-score": "inactive"}
{"smiles": "O=C(Cc1ccccc1)n1nc(-c2ccccc2)nc1NCc1ccco1", "B-score": "-9.15 (active)"}
{"smiles": "CC1CCCC(NC(=O)c2cccc(N3CCCC3=O)c2)C1C", "note": "(configuration not stated)", "B-score": "inactive"}
{"smiles": "COc1cccc(NC(=O)CN(C)CC(=O)Nc2ccc3c(c2)CCC3)c1", "B-score": "inactive"}
{"smiles": "Cc1ccc(OCCCn2c(=O)oc3ccccc32)cc1", "B-score": "inactive"}
{"smiles": "Cc1cccc2cc3c(N)c(C(=O)N4CCCc5ccccc54)sc3nc12", "B-score": "-6.79 (active)"}
{"smiles": "Cc1ccc2cccc(OCCCOc3ccccc3CO)c2n1", "B-score": "inactive"}
{"smiles": "Cc1nn(C)c(C)c1C(C)NC(=O)c1ccc(OC2CCN(Cc3ccccn3)CC2)cc1", "note": "(configuration not stated)", "B-score": "inactive"}
{"smiles": "C[C@H](NC(=O)c1nc[nH]c1C(=O)NCC(=O)OC(C)(C)C)C(=O)OCc1ccccc1", "B-score": "inactive"}
{"smiles": "CN(Cc1c(F)cccc1Cl)S(=O)(=O)c1cccs1", "B-score": "inactive"}
{"smiles": "CCC(C)NC(=O)c1nn(C)c(=O)c2ccccc12", "note": "(configuration not stated)", "B-score": "inactive"}
{"smiles": "O=C(Nc1cccnc1)c1cc([N+](=O)[O-])ccc1Cl", "B-score": "inactive"}
{"smiles": "COc1ccc(-c2nc3cc([N+](=O)[O-])ccc3o2)cc1OC", "B-score": "inactive"}
{"smiles": "Cc1ccc(C2Nc3ccccc3C(=O)N2CCN2CCNC2=O)cc1", "note": "(configuration not stated)", "B-score": "inactive"}
{"smiles": "CCCCn1ccnc1C(=O)c1cccc(S(=O)(=O)N2c3ccccc3CC2C)c1", "note": "(configuration not stated)", "B-score": "-11.8 (active)"}
{"smiles": "CC1CCC(NC(=O)CNC(=O)c2ccc3ccccc3c2)CC1", "note": "(configuration not stated)", "B-score": "inactive"}
{"smiles": "OC(COCCC12CC3CC(CC(C3)C1)C2)CN1CCCCC1", "note": "(configuration not stated)", "B-score": "inactive"}
{"smiles": "COC(=O)COc1ccc2c(=O)c(Oc3ccccc3Br)coc2c1", "B-score": "inactive"}
{"smiles": "CCOC(=O)N1CCC(NC(=O)CN2C(=O)COc3ccc(C(C)(C)C)cc32)CC1", "B-score": "inactive"}
{"smiles": "CCN(/N=C/c1ccc(N(C)C)cc1)c1nc2ccccc2[nH]1", "B-score": "inactive"}
{"smiles": "O=C(c1ccc(F)cc1)N1CCC(C(=O)N2CCN(S(=O)(=O)c3ccccc3Br)CC2)CC1", "B-score": "inactive"}
{"smiles": "CCc1ccc(NC(=O)Cn2nc(C)c([N+](=O)[O-])c2C)cc1", "B-score": "inactive"}
{"smiles": "O=S(=O)(NC1CCCCC1N1CCN(c2ccccc2F)CC1)c1ccccc1", "note": "(configuration not stated)", "B-score": "-7.59 (active)"}
{"smiles": "c1coc(CNc2ncnc3ccccc23)c1", "B-score": "inactive"}
{"smiles": "FC(F)(F)c1ccc2c3n(nc2c1)CCN=C3c1ccc(Cl)cc1", "B-score": "inactive"}
{"smiles": "Cc1ccc2c(c1)N(CC(=O)N(Cc1ccccn1)Cc1ccco1)C(=O)C(C(C)C)O2", "note": "(configuration not stated)", "B-score": "inactive"}
{"smiles": "COc1ccc(CNc2ncnc3ccccc23)cc1", "B-score": "inactive"}
{"smiles": "CCCC1=Nc2cc(C(=O)NCCN3CCCC3)ccc2Sc2ccccc21", "B-score": "inactive"}
{"smiles": "O=C(Nc1ccc(Cl)cc1)C1c2cccc[n+]2CC(=O)N1Cc1ccc2c(c1)OCO2", "note": "(configuration not stated)", "B-score": "inactive"}
{"smiles": "Oc1ccccc1N1CCN(c2ncnc3sc(-c4ccccc4)cc23)CC1", "B-score": "inactive"}
{"smiles": "CC(=O)N[C@@H](C)C(=O)N1CCC(n2nccc2NC(=O)CCCc2ccccc2)CC1", "B-score": "inactive"}
{"smiles": "O=c1[nH]c(CSc2ncc(-c3ccc(F)cc3)n2Cc2ccco2)nc2ccccc12", "B-score": "inactive"}
{"smiles": "O=C(CN1C(=O)/C(=C/c2ccccc2F)Sc2ccccc21)NCc1cccnc1", "B-score": "inactive"}
{"smiles": "CCCCN(C(=O)COc1ccc(NC(C)=O)cc1)C1CCS(=O)(=O)C1", "note": "(configuration not stated)", "B-score": "inactive"}
{"smiles": "CN(C(=O)CSc1nc(C2CC2)nc2ccccc12)c1nc(-c2ccccc2)cs1", "B-score": "inactive"}
{"smiles": "COc1cccc(CNS(=O)(=O)c2ccc3c(c2)N(C(C)=O)CCS3)c1", "B-score": "inactive"}
{"smiles": "CCCCC(=O)Nc1ccccc1N1CCN(c2ccc(F)cc2)CC1", "B-score": "-13.2 (active)"}
{"smiles": "CCC1Nc2ncnc(N3CCN(c4ccccc4)CC3)c2N(Cc2ccc(Cl)cc2)C1=O", "note": "(configuration not stated)", "B-score": "inactive"}
{"smiles": "CC(C)c1nnc(NC(=O)C2CC(=O)N(CCc3ccc(F)cc3)C2)s1", "note": "(configuration not stated)", "B-score": "inactive"}
{"smiles": "CC(=O)Nc1ccc(/C=N/Nc2ccc(C(=O)c3c(C)cc4ccccn34)cc2[N+](=O)[O-])cc1", "B-score": "inactive"}
{"smiles": "COc1ccc(OC)c(-c2csc(-c3cccs3)n2)c1", "B-score": "-11.7 (active)"}
{"smiles": "CN(Cc1ccccn1)Cc1nc(-c2ccc(Cl)cc2)no1", "B-score": "inactive"}
{"smiles": "COc1cccc(-c2cc(C(=O)N3CCN(c4ccccc4OC)CC3)no2)c1", "B-score": "inactive"}
{"smiles": "Fc1ccc2c(c1)C(c1cccnc1)=NNC(c1cccs1)=N2", "B-score": "inactive"}
{"smiles": "CCOn1c(SC(C)C)nc2ccccc2c1=O", "B-score": "inactive"}
{"smiles": "O=C(COc1ccc(Cl)cc1Cl)NCCCNC(=O)c1cnccn1", "B-score": "inactive"}
{"smiles": "CCCn1c(C(O)c2cc(OC)ccc2OC)nc2ccccc21", "note": "(configuration not stated)", "B-score": "inactive"}
{"smiles": "CCOc1ncccc1C(=O)OCC(=O)NC1CC1", "B-score": "inactive"}
{"smiles": "Cc1ccnc(N2C(=O)c3ccccc3C2Nc2ccc3c(c2)OCCO3)c1", "note": "(configuration not stated)", "B-score": "inactive"}
{"smiles": "Cc1ccc2nc3c(cc(C(=O)NCCc4ccccc4)c(=N)n3CC3CCCO3)c(=O)n2c1", "note": "(configuration not stated)", "B-score": "inactive"}
{"smiles": "CC(=O)Nc1ccc(S(=O)(=O)NNC(=O)CCc2ccccc2)cc1", "B-score": "inactive"}
{"smiles": "Cc1ccc(C2NC(C(=O)O)CS2)cc1", "note": "(configuration not stated)", "B-score": "inactive"}
{"smiles": "Cc1cc(C)c(S(=O)(=O)N(C)CC(=O)NCC2CCCO2)c(C)c1", "note": "(configuration not stated)", "B-score": "inactive"}
{"smiles": "O=C(CCSCCc1ccccn1)Nc1nccs1", "B-score": "inactive"}
{"smiles": "Cc1cc(C)nc(SCC(=O)c2ccc(Cl)cc2)n1", "B-score": "inactive"}
{"smiles": "Cc1c(NC(=O)c2cc(-c3ccc(Cl)s3)nc3ccccc23)c(=O)n(-c2ccccc2)n1C", "B-score": "inactive"}
{"smiles": "CC1CCCN(CC(=O)Nc2cc(Cl)ccc2Oc2ccccc2)C1", "note": "(configuration not stated)", "B-score": "inactive"}
{"smiles": "COc1cccc(CNc2nc(C(F)(F)F)nc3ccccc23)c1", "B-score": "-8.03 (active)"}
{"smiles": "CSCC[C@H](NC(=O)CCCn1nnc2ccccc2c1=O)C(=O)O", "B-score": "inactive"}
{"smiles": "COc1cc(C(=O)NCc2cc3cc(Cl)ccc3n2C)cc(OC)c1OC", "B-score": "inactive"}
{"smiles": "Cc1n[nH]c(=O)c2c1nnn2Cc1ccc(F)cc1", "B-score": "inactive"}
{"smiles": "COC(=O)c1cc2nc(-c3ccccc3)cc(C(F)(F)F)n2n1", "B-score": "inactive"}
{"smiles": "c1n[nH]c(NCc2ccc3c(c2)OCO3)n1", "B-score": "inactive"}
{"smiles": "CCOc1ccc(NC(=O)N(CC(C)C)CC(C)C)cc1", "B-score": "inactive"}
{"smiles": "Cc1ccccc1NC(=O)COc1cccc2c1CCNC2=O", "B-score": "inactive"}
{"smiles": "COc1ccccc1OCC(=O)O/N=C(\\N)c1ccccn1", "B-score": "inactive"}
{"smiles": "CC(CC(=O)Nc1cc(C(F)(F)F)ccc1Cl)c1ccccc1", "note": "(configuration not stated)", "B-score": "inactive"}
{"smiles": "CC(C)N(C(=O)CSc1nc(COc2ccccc2)nc2ccccc12)C(C)C", "B-score": "-17.1 (active)"}
{"smiles": "COC(=O)N/N=C/c1cn(CCCOc2ccc(C)cc2)c2ccccc12", "B-score": "inactive"}
{"smiles": "COC(=O)c1cc(NC2c3ccccc3C(=O)N2c2ccc(Cl)cn2)cc(C(=O)OC)c1", "note": "(configuration not stated)", "B-score": "-8.59 (active)"}
{"smiles": "COc1ccccc1C1SCCN1C(=O)c1ccc([N+](=O)[O-])cc1", "note": "(configuration not stated)", "B-score": "inactive"}
{"smiles": "Oc1ccccc1CN1CCN(C(c2ccccc2)c2ccccc2)CC1", "B-score": "inactive"}
{"smiles": "Clc1ccc(-c2ncc3ccccn23)c(Cl)c1", "B-score": "inactive"}
{"smiles": "Cc1ccc(O)c(CNc2nc3ccccc3n2C)c1", "B-score": "inactive"}
{"smiles": "Cn1nc(-c2ccccc2)c(-c2nc(-c3ccc(Cl)cc3)no2)c1Cl", "B-score": "-7.35 (active)"}
{"smiles": "COc1ccccc1C(=O)Nn1cnnc1", "B-score": "inactive"}
{"smiles": "C=CCOc1ccc(C(=O)Nc2ccccc2C(=O)N2CCCC2)cc1", "B-score": "inactive"}
{"smiles": "Cc1cc(C)c(C)c(S(=O)(=O)Nc2ccc(O)cc2)c1C", "B-score": "inactive"}
{"smiles": "COc1cccc(NC(=S)N(CCc2c(C)[nH]c3ccccc23)Cc2ccco2)c1", "B-score": "-9.04 (active)"}
{"smiles": "CCC(C)n1c(-c2cc(OC)c(OC)c(OC)c2)nc2nc3ccccc3nc21", "note": "(configuration not stated)", "B-score": "-15.1 (active)"}
{"smiles": "O=C(Nc1ccccc1)c1ccco1", "B-score": "inactive"}
{"smiles": "O=C(CCC1CCCC1)N=C1SC2CS(=O)(=O)CC2N1Cc1ccccc1", "note": "(configuration not stated)", "B-score": "inactive"}
{"smiles": "COc1ccccc1C(=O)NCCn1cc(SCC(=O)NCc2ccco2)c2ccccc21", "B-score": "inactive"}
{"smiles": "C[n+]1cc(-c2ccccc2)oc1-c1ccccc1", "B-score": "inactive"}
{"smiles": "CCc1nc(SCC(=O)NNC(=O)c2ccc(C)cc2)c2ccccc2n1", "B-score": "inactive"}
{"smiles": "CCc1cccc(C)c1N(C(=O)Cn1c(CO)nc2ccccc21)C(C)COC", "note": "(configuration not stated)", "B-score": "-9.35 (active)"}
{"smiles": "CC1(C)CC(N2CCN(C(c3ccccc3)c3ccccc3)CC2)=CC(=[N+]2CCCCC2)C1", "B-score": "-17.2 (active)"}
{"smiles": "COc1ccccc1NC(=O)C1=C(C)Nc2nc3ccccc3n2C1c1cccs1", "note": "(configuration not stated)", "B-score": "inactive"}
{"smiles": "COC(=O)C1=C(Nc2ccc(C)cc2)C=C(C)C(C(=O)OC)C1c1ccc(F)cc1", "note": "(configuration not stated)", "B-score": "-10.4 (active)"}
{"smiles": "O=C(O)CN1CCN(C(c2ccccc2)c2ccccc2)CC1", "B-score": "inactive"}
{"smiles": "CCC1=NN(C(=O)Cc2ccc([N+](=O)[O-])cc2)C(O)(c2ccc(Br)cc2)C1", "note": "(configuration not stated)", "B-score": "-9.93 (active)"}
{"smiles": "CCOc1ccc(CN(Cc2ccco2)C(c2cccs2)c2nnnn2C(C)(C)C)cc1", "note": "(configuration not stated)", "B-score": "-17 (active)"}
{"smiles": "CN1C(=O)/C(=C/C=C2\\SCCN2C)OC1=S", "B-score": "inactive"}
{"smiles": "O=C(NC(=S)Nc1ccc2oc(=O)ccc2c1)c1ccc(-c2cccc(Cl)c2Cl)o1", "B-score": "inactive"}
{"smiles": "CCCC1=Nc2cc(C(=O)NCc3ccco3)ccc2Sc2ccccc21", "B-score": "-8.7 (active)"}
{"smiles": "CC(C)C(=O)Nc1cccc(NC(=S)NC(=O)C(c2ccccc2)c2ccccc2)c1", "B-score": "-14.9 (active)"}
{"smiles": "COc1cccc(-c2coc3cc4oc(=O)c(CC(=O)O)c(C)c4cc23)c1", "B-score": "inactive"}
{"smiles": "CCC(C)(C)n1nnnc1C(c1ccccc1OC)N1CCSCC1", "note": "(configuration not stated)", "B-score": "-7.08 (active)"}
{"smiles": "CC(OC(=O)c1ccccc1OCc1ccc(Cl)cc1)C(N)=O", "note": "(configuration not stated)", "B-score": "inactive"}
{"smiles": "COc1ccc(Cl)cc1NC(=O)COC(=O)C(CC(C)C)N1C(=O)C2CC=CCC2C1=O", "note": "(configuration not stated)", "B-score": "inactive"}
{"smiles": "COCCN(Cc1nc(-c2ccc(C(F)(F)F)cc2)no1)C(C)C", "B-score": "inactive"}
{"smiles": "Cc1cccc2[nH]c(CN(C)C(=O)C3CCC(=O)N(CCc4ccccc4)C3)nc12", "note": "(configuration not stated)", "B-score": "inactive"}
{"smiles": "Cc1ccc(-n2nc(-c3ccco3)cc2C(=O)NCc2cccnc2)cc1", "B-score": "inactive"}
{"smiles": "CCc1nnc(NC(=O)CSc2nc(SC)ns2)s1", "B-score": "inactive"}
{"smiles": "COc1ccccc1N1CCN(C(=O)c2cc3c(-c4ccc(Cl)cc4)nn(C)c3s2)CC1", "B-score": "-13.6 (active)"}
